High-throughput results: PubChem, The Scripps Research Institute Molecular Screening Center
Sampled rows, rich in hits. Any-hit rate of the full collection: about 5.7%.
ssDAF-12 act – activators of S. stercoralis DAF-12 nuclear receptor. HEK293 ssDAF-12/GRIP1 lit1-tk-luc reporter, luminescence; % of 3 µM dafachronic acid response. activation, % at 6.8 µM. 1% of 370,000 active. AID 652126;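 active = activation above the mean over all tested compounds plus 3 SD, cut at about 0.9% in these data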;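 also: 0% = DMSO-only wells and 100% = 3 µM delta7-dafachronic acid wells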
hcDAF-12 act – H. contortus DAF-12 activation, primary screen | activation, % at 6.8 µM | AID 652067 | HEK293 hcDAF-12 lit1-tk-luc reporter, luminescence; 0% DMSO, 100% Δ7-dafachronic acid | 1.4% of 370,000 active;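 active = activation above the mean of all tested compounds plus 3 SD, cut at about 5.5% in these data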;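 also: 100% = response to 3 µM Δ7-dafachronic acid high control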
DAX1 inh-1 – NR0B1 (DAX1) inhibition; inhibition, % at 6.75 µM; 0.99% of 340,000 active; AID 504766; HEK293 Gal4-DAX1 luciferase reporter, luminescence;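 active = inhibition above the mean over all tested compounds plus 3 SD, cut at about 4.2% in these data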;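 also: 0% = DAX1-transfected cells with DMSO and 100% = empty-vector control cells with DMSO; inhibition shows as a rise in luminescence from relieved DAX1 repression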
AHR act – activates the human aryl hydrocarbon receptor | 2.5% of 320,000 active | activation, % at 5 µM | P35869 | AID 2796 | AHR-responsive luciferase reporter cells, luminescence; in the data active = activation above about 47%;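 also: 0% = vehicle wells and 100% = reference agonist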
hgDAF-12 ag – agonists of H. glycines DAF-12 nuclear receptor. HEK293 GAL4-hgDAF12 UAS-luciferase reporter, agonist luminescence; normalized to butyrate control. activation, % at 6.8 µM. 1.8% of 370,000 active;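 active = activation above a cutoff set at the mean of all screened compounds plus 3 SD, cut at about 10% in these data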;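 also: 0% = DMSO wells and 100% = sodium butyrate wells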
DAX1 inh-2 – inhibitors of DAX1 repression of SF-1 activated StAR promoter; HEK293T StAR-luciferase reporter, SF-1/DAX-1 repression relief; inhibition, % at 6.8 µM; 1.1% of 370,000 active; AID 652010;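 active = inhibition above the mean over all tested compounds plus 3 SD, cut at about 3.6% in these data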;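 also: 0% = DAX-1 cells with DMSO and 100% = cells lacking DAX-1 with DMSO; higher inhibition means more luminescence from relief of DAX-1 repression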
DAX1 conf – NR0B1 (human) inhibition, confirmation; HEK293T StAR-promoter luciferase reporter, SF-1/DAX-1 repression; inhibition, % at 6.8 µM; shares compounds with DAX1 inh-2; 87% of 2,400 active; AID 652134;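 active = inhibition above the average of every tested compound plus 3 SD, cut at about 3.8% in these data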;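 also: 0% = DAX-1 cells with DMSO and 100% = no DAX-1 control cells with DMSO; active compounds raise luminescence by relieving repression of the StAR reporter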
Target sequence (P51843 whole entry, looked up): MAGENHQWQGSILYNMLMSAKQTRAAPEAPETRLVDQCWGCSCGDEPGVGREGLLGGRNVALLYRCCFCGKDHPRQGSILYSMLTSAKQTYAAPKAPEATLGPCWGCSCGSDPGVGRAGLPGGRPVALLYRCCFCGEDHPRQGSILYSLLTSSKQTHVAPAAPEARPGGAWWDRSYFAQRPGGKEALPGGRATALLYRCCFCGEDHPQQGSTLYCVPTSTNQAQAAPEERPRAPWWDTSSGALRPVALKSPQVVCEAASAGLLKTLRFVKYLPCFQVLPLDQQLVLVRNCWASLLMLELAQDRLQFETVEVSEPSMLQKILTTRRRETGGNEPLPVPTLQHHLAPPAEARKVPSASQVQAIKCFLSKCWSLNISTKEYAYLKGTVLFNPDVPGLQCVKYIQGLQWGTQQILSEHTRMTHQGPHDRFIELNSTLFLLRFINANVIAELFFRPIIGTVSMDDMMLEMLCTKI
SF1 mutant ctr – counter-screen for DAX1 inhibitors: nonselective inhibitors with SF-1 AF2 mutant; inhibition, % at 6.8 µM; AID 652136; HEK293 StAR-luciferase, luminescence; 78% of 2,400 active; shares compounds with DAX1 inh-2;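 active = inhibition above the mean of all tested compounds plus 3 SD, cut at about 3% in these data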;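 also: 0% = DAX-1 transfected cells with DMSO and 100% = cells without DAX-1 with DMSO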
* hit, by the source's call; . = no result shown.

SMILES	ssDAF-12 act	hcDAF-12 act	DAX1 inh-1	AHR act	hgDAF-12 ag	DAX1 inh-2	DAX1 conf	SF1 mutant ctr
O=C(Nc1ccc2[nH]ncc2c1)c1ccccc1	-0.4	2.5	2.3	17.6	7.4	1.0	.	.
Cc1ccc(C(O)c2nc3ccccc3n2C(C)C)cc1 (stereo not drawn)	-1.3	-0.8	-0.6	2.4	1.9	-0.9	.	.
C/C(=N\NC(=O)c1cc2c(s1)CCC(C)C2)c1ccc[nH]1 (stereo not drawn)	0.2	5.5	1.6	40.1	7.6	6.2*	7.3*	4.4*
CC(c1ccccn1)N(C)C(=O)c1ccc2nc(Cc3ccccc3F)oc2c1 (stereo not drawn)	-0.9	3.0	1.5	27.2	8.5	4.8*	5.3*	4.4*
CCOC(=O)c1c(C)[nH]c(C(=O)OCc2ccccc2)c1C	1.9*	3.8	0.6	3.3	12.0*	15.3*	11.5*	5.5*
O=C(CC1CCCCC1)NCCCN1CCOCC1	-0.7	6.1*	-0.9	-0.1	-1.3	0.3	.	.
CCC(=O)Nc1ccc2c(c1)ncn2-c1ccc(OC)cc1	-0.9	-0.8	-0.1	17.7	0.6	1.1	.	.
Cc1ccc(C(=O)CSc2nnc(N)s2)c(C)c1	1.0*	3.9	0.9	15.8	12.9*	7.8*	8.9*	5.4*
CCc1ccc2nc(N(CCN(C)C)C(=O)c3ccc4ncsc4c3)sc2c1	0.4	1.1	-0.2	6.7	8.6	7.6*	8.0*	5.4*
Cc1cc(C(=O)CSc2nnc(N)s2)c(C)n1C1CC1	0.1	0.2	1.5	17.3	4.1	5.6*	4.1*	2.8
Cc1ccc2oc(C(=O)N3CCCCCC3)c(C)c2c1	-0.1	4.5	2.0	7.8	9.8	5.3*	5.2*	3.5*
C/C(Cc1ccccc1)=N\NC(=O)c1ccccn1	0.0	3.4	1.7	.	12.3*	8.5*	2.9	1.2
O=C(Nc1ncccc1O)c1ccc(NS(=O)(=O)c2ccc3[nH]c(=O)[nH]c3c2)cc1	-0.4	-0.6	2.1	.	5.0	14.7*	19.1*	14.7*
CCC(c1nnnn1-c1ccc2c(c1)OCCO2)N1CCN(CC)CC1 (stereo not drawn)	-0.6	-0.4	.	.	0.0	5.4*	2.6	2.1
Cc1cc2n(n1)C(c1ccsc1)Nc1ccccc1-2 (stereo not drawn)	-1.6	0.9	-0.5	19.2	-1.6	1.1	.	.
CN1\C(=C/C=C/C=C/C=[N+](C)C)C(C)(C)c2ccccc21	-2.5	-1.4	-0.8	.	-3.1	-1.4	.	.
Cc1ccnc(NC(=O)CNC(=O)COc2ccccc2)c1	0.9*	3.3	2.5	4.6	9.4	7.6*	7.2*	4.0*
COc1cc(C)ccc1OCC(=O)Nc1ccc2c(c1)OCO2	-0.2	2.2	0.7	5.9	9.1	6.2*	7.7*	6.3*
CCc1nnc(NC(=O)c2ccc(OC)cc2OC)s1	0.2	6.1*	-0.1	-0.9	11.9*	6.8*	12.5*	5.7*
OC(c1cccc(Cl)c1)c1nc(-c2ccc3c(c2)OCO3)cs1 (stereo not drawn)	-1.1	-1.1	.	.	1.2	-0.3	.	.
Cc1cc(C)nc(NN=CC2=C(N3CCOCC3)/C(=C/c3ccc(Cl)cc3)CC2)n1	-0.8	1.2	-2.1	.	-2.1	-0.4	.	.
Nc1ccc(C#Cc2ccc3oc4ccccc4c(=O)c3c2)cc1	-1.7	-1.2	-2.2	36.4	4.7	-0.4	.	.
O=C(COC(=O)c1ccc(O)cc1O)c1ccc(Cl)cc1	-0.9	2.4	0.8	1.0	5.7	5.8*	5.4*	2.7
CC(C)(C)c1csc(NC(=O)C2COc3ccccc3O2)n1 (stereo not drawn)	-0.9	0.6	0.9	0.9	9.5	5.0*	2.0	2.6
O=[N+]([O-])c1ccccc1/C=C\C=N\N1CCN(c2ccccc2)CC1	-0.8	-2.0	-1.5	-2.3	-1.1	0.0	.	.
SMILES	ssDAF-12 act	hcDAF-12 act	DAX1 inh-1	AHR act	hgDAF-12 ag	DAX1 inh-2	DAX1 conf	SF1 mutant ctr
CC(C)C[C@H](NC1(C(=O)NC2CCCCC2)CCN(C)CC1)C(=O)NCC(c1ccccc1)c1ccccc1	-0.7	1.3	.	.	3.5	.	.	.
COc1ccc(Cn2cc(CN3CC(N4CCN(C5CCN(C)CC5)CC4)CS3(=O)=O)nn2)cc1 (stereo not drawn)	-1.4	-0.2	.	.	-1.3	7.6*	1.8	-0.5
CCn1cc(C2=NC(CCSC)CO2)c2ccccc21 (stereo not drawn)	-1.2	-1.4	0.5	11.1	0.6	-1.2	.	.
Cc1ccccc1CS(=O)(=O)Cc1ccc(C(=O)Nc2cccc(Cl)c2F)o1	-1.5	-3.1	.	.	1.0	-1.8	.	.
COC(=O)CSc1nc2cc3c(cc2cc1C#N)OCO3	0.4	2.9	4.7*	-4.5	11.9*	3.7*	.	.
CN(C(=O)CSc1nnc(NC2CCCCC2)s1)C1CCS(=O)(=O)C1 (stereo not drawn)	-0.6	-1.9	0.0	1.9	-1.1	0.5	.	.
Cc1ccnc(NC(=O)CNC(=O)c2ccccc2Br)c1	-0.5	1.7	0.8	1.2	7.1	5.0*	7.0*	3.7*
COc1ccc2nc(N3CCN(C(=O)C4COc5ccccc5O4)CC3)sc2c1 (stereo not drawn)	-0.6	2.5	0.1	4.1	10.3	7.1*	10.9*	5.5*
Cc1ccc(NC(=O)c2cc(-c3ccc4c(c3)OCO4)on2)cc1C	-0.8	2.0	0.6	-3.2	-1.6	0.1	.	.
COC(=O)[C@]12C[C@H](CC(=O)N3CCC(c4ccccc4)CC3)C(=O)N(Cc3ccc(Cl)cc3Cl)C1=C[C@H](C(C)(C)C)O[C@@H]2C	1.1*	-0.7	.	.	-2.7	-0.2	.	.
O=C(c1ccc(F)cc1)N1CCC(C(=O)N2CCN(c3ncccn3)CC2)CC1	-0.9	0.0	0.4	0.4	0.1	0.7	.	.
COc1ccc2c(c1)CN1C(=O)N(C3CCCC3)S(=O)(=O)CC21 (stereo not drawn)	-0.2	3.3	.	.	3.6	1.0	.	.
O=C(NC1=NCCS1)c1cccc(F)c1	0.0	1.0	.	-1.4	3.5	0.2	.	.
Cc1nc(-c2cccc(NC(=O)c3ccco3)c2)cs1	-1.0	-1.6	0.4	.	2.8	4.7*	1.7	0.4
O=C(NC1CC1)c1cc2cc3ccccc3nc2s1	-0.3	0.7	1.1	-8.2	9.5	4.9*	7.6*	4.6*
COc1ccc(/C=N/Nc2ccc(C(=O)O)cc2)cc1OC	-0.4	6.1*	0.9	3.4	11.1*	5.3*	16.6*	5.8*
COc1ccccc1NC(=O)c1ccccc1C(=O)O	-0.7	-0.2	0.6	0.8	1.4	0.7	.	.
CC1Sc2ccc(C(=O)OCc3ccccc3Cl)cc2NC1=O (stereo not drawn)	-0.7	2.2	1.6	41.5	6.5	6.1*	7.3*	5.9*
